TGFb SMAD3 inh = qHTS for Inhibitors of TGF-b. HepG2 CAGA-GFP TGF-b/SMAD3 reporter, GFP fluorescence, 18 h; TGF-beta stimulated, 500 pg/mL final. 410,000 compounds, 1.2% hits. Potency, µM (highest dose often 46.1 µM), without a hit: at the top dose activity, negative = inhibition, usual class: inhibitors; note: potency is the fitted concentration of half-maximal effect; % is set by controls: 0 for no effect and ±100 for the full control effect; nearly all actives have a fitted effect of over 65% in size
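HEPG2 CAGA-GFP cells (1000/well, DMEM with 1% FBS) were pre-incubated 2 h at 37 degrees C, given compound by pin tool, then stimulated with TGF-beta at 500 pg/mL final for 18 h before per-cell GFP fluorescence imaging.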
IL-1B inflam inh = qHTS for Inhibitors of Inflammasome Signaling: IL-1-beta AlphaLISA Primary Screen; AID 743279, 2014; 360,000 compounds, 4.7% hits; THP-1 LPS/ATP IL-1B secretion, AlphaLISA, 16 h; stronger effect = lower value; activity change, % at 57.5 µM; in the data active = activity change below about -50%; inconclusive = mostly about -30% to -49%; note: % is set by controls: 0 for no effect and ±100 for the full control effect
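THP-1 cells pretreated 1 hr with compounds (up to 57.5 uM final), then stimulated with LPS (250 ng/mL final) plus ATP (1.25 mM final); secreted IL-1B measured by AlphaLISA after 16 hr, decreased signal indicating inhibition.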
HepG2 viability = qHTS for Inhibitors of TGF-b: Cytotox Counterscreen; Potency, µM (series often up to 46.1 µM), for inactives: at the top dose activity change, negative = cytotoxicity, actives largely listed as cytotoxic; AID 588856, 2011; HepG2 CAGA-GFP viability, ATP luminescence, 18 h; 410,000 compounds, 0.76% hits; note: potency is the fitted concentration of half-maximal effect
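CellTiter-Glo luminescence gave cytotoxicity after 18 hours at 37 degrees C. The cells were HepG2 CAGA-GFP in 1% FBS DMEM, stimulated with 500 pg/mL TGF-beta after compound addition. %Activity was normalised to no-cell wells (complete cell-killing) and DMSO (no toxicity), and curves were fitted and classified.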
DT40 TDP1 CPT = qHTS for Inhibitors of human tyrosyl-DNA phosphodiesterase 1 (TDP1): qHTS in cells in presence of CPT | Potency, µM (top dose mostly 46.2 µM), inactives show at the top dose activity change, negative = growth inhibition, actives largely listed as inhibitors | AID 686979, 2013 | 420,000 compounds, 12% hits | chicken DT40 Tdp1-/-;hTDP1 cells + 20 nM CPT, ATP luminescence, 48 h; note: potency is the fitted concentration of half-maximal effect; % is set by controls: 0 for no effect and ±100 for the full control effect; nearly all actives have a fitted effect of over 55% in size
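Chicken DT40 Tdp1-/- cells complemented with human TDP1, 400 cells/well, exposed to compounds plus 20 nM camptothecin for at least 48 h at 37 C; viability read as ATP content by CellTiter-Glo luminescence.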
TDP1 cell noCPT = qHTS for Inhibitors of human tyrosyl-DNA phosphodiesterase 1 (TDP1): qHTS in cells in absence of CPT. DT40 Tdp1-/- hTDP1 cells, no CPT, ATP luminescence, 48 h. Potency, µM (highest dose often 46.2 µM), inactives show at the top dose activity change, negative = growth inhibition, most hits filed as inhibitors. 420,000 compounds, 15% hits; note: potency is the fitted concentration of half-maximal effect; % is set by controls: 0 for no effect and ±100 for the full control effect; nearly all actives have a fitted effect of over 55% in size
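A cellular qHTS used chicken DT40 cells lacking endogenous Tdp1 but carrying stably transfected human TDP1. Compounds were applied without camptothecin, and cell growth kinetics were judged by ATP-dependent luminescence after ≥48 hr.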
TDP1 block = qHTS Assay for Inhibitors of Tyrosyl-DNA Phosphodiesterase (TDP1) | Tyrosyl-DNA phosphodiesterase 1 (Homo sapiens), Q9NUW8 | recombinant TDP1, AlphaScreen DNA substrate cleavage | Potency, µM (top dose mostly 130 µM), without a hit: top-dose activity change, negative = inhibition, hits mostly inhibitors | 350,000 compounds, 0.28% hits | AID 485290, 2010; note: potency is the fitted concentration of half-maximal effect; % is set by controls: 0 for no effect and ±100 for the full control effect; nearly all actives have a fitted effect of over 40% in size
Target sequence (Q9NUW8 whole entry, looked up): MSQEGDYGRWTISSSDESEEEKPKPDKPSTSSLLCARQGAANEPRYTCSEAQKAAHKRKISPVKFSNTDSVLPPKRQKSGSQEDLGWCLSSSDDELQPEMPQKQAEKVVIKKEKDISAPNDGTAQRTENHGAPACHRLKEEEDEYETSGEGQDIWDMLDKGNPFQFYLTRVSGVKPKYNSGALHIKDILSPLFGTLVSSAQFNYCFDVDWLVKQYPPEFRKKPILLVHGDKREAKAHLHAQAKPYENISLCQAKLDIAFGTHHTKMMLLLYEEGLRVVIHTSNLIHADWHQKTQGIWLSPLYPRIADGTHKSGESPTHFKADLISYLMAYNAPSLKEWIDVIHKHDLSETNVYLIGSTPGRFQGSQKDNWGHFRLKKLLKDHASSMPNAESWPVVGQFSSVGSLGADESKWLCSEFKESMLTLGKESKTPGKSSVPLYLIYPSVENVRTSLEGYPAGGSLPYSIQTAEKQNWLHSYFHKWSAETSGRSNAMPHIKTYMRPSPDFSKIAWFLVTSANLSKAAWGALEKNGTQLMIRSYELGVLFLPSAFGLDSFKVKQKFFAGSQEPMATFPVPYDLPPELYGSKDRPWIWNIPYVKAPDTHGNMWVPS
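AlphaScreen read-out: signal falls as enzyme removes the 3' tyrosine-FITC from a 5'-biotinylated DNA oligo (15 nM, 5 min, RT). Enzyme was E. coli-made recombinant Tdp1 at 1 nM, exposed to compound for 15 min beforehand; beads 10 ug/ml, 10 min.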
* hit, by the source's call; ? = inconclusive; nt = no result shown; ! = not confirmed by another sample; [ ] = another dose, or the depositor's remark. Only some compounds are listed: those with a hit (about 19% of all), similar ones and a draw of the others. Unless noted, calls come from the whole dose curve; as a rule, active = well fitted curve in the direction sought with a large enough effect; inconclusive = small, poorly fitted or top-dose-only effect, or another doubt; inactive = no such curve, though single readings can be large; an effect the other way counts as inactive or inconclusive.

SMILES	TGFb SMAD3 inh	IL-1B inflam inh	HepG2 viability	DT40 TDP1 CPT	TDP1 cell noCPT	TDP1 block
COc1ccc(-c2noc(CCC(=O)Nc3cccc(C)c3C)n2)cc1OC	-20.8%	nt	-39.5%	?	?	2.5%
O=C1c2ccccc2CCC12OC2c1ccncc1 (centres undefined)	-13.5%	-20.0	-3.5%	-16.3%	2.91µM*	nt
Cc1cc(C)n(-c2nnc3n2N=C(c2c[nH]c4ccccc24)CS3)n1	?	-9.5	-20.5%	20.6µM*	14.6µM*	7.2%
COc1cccc(NC(=O)CN(C)C(=O)c2cc(-c3ccccc3)nc3ccccc23)c1	1.2%	?	-26.4%	?	?	0.8%
COc1ccc(-c2cc(C(=O)N3CCCCC3C)no2)cc1OC (centres undefined)	nt	nt	-18.6%	-2.7%	-17.1%	3.6%
CCc1c(-c2ccccc2OC)ncn1Cc1cccc(-c2ccccc2)c1	nt	-52.9*	nt	0.651µM*	0.517µM*	nt
CCc1nnc(NC(=O)Cc2ccc(OC)cc2)s1	14.8%	24.5	-14.5%	11.4%	-3.6%	-2.3%
CC(=O)N1CCN(c2ccccc2NC(=O)c2ccco2)CC1	-0.2%	-27.6	-11.5%	2.6%	1.3%	3.9%
COc1ccc(-n2nc([N+](=O)[O-])c(=NCCc3ccccc3)n2O)cc1	?	-6.6	3.1%	16.4µM*	?	8.0%
COc1cccc(CN2CCc3nc(Nc4ccc5c(c4)OCCO5)ncc3C2)c1	-20.8%	nt	-13.1%	?	?	13.8%
CC(=O)c1cc(-c2ccccc2)n(CCC(=O)NCc2ccc(C)cc2)c1C	0.0%	nt	-3.8%	?	?	7.6%
CCn1c2c(c(=N)c3c1CCC3)CCCC2	-17.0%	39.9	5.8%	?	9.2µM*	nt
COc1cc(O)c(C=NN2C(=O)CSC2=S)c(OC)c1	-8.8%	33.6	-25.0%	20.6µM*	23.1µM*	nt
COc1cc(C(=O)NC2CCN(C)CC2)ccc1Nc1ncc2c(n1)N(Cc1ccccc1)CCC(=O)N2C	43.7%	55.5	-51.5%	3.66µM*	5.17µM*	nt
COC(=O)c1ccccc1NC(=O)c1cc(CN2CCOCC2)on1	-3.2%	nt	-6.9%	5.4%	-10.8%	4.5%
O=C(Cc1cccc(NC(=O)C2CCN(C(=O)CCc3ccccc3)CC2)c1)Nc1cccc(C(=O)N2CCCC2)c1	-1.2%	-0.9	0.4%	?	16.4µM*	3.3%
CCOC(=O)c1c(-c2ccc(C)cc2)csc1NC(=O)c1nc(SCC)ncc1Cl	?	nt	-4.6%	-4.2%	-15.0%	0.0%
O=C(Cn1cnc2c(nnn2Cc2ccccc2F)c1=O)N1CCN(c2ccccc2)CC1	0.4%	-14.0	-20.1%	?	?	1.7%
Cc1cccc(C(=O)N2CCc3cc(-c4nc(NC(=O)Cn5nnc6ccccc6c5=O)sc4C)ccc32)c1	nt	nt	nt	nt	nt	3.4%
Cn1c(=O)c2c(-c3ccccc3)n3c(c2n(C)c1=O)C(c1ccc([N+](=O)[O-])cc1)Nc1ccccc1-3 (centres undefined)	-6.0%	nt	-13.9%	16.4µM*	14.6µM*	2.9%
Cc1cccc2cc(CN(Cc3ccco3)C(=O)c3ccco3)c(=O)[nH]c12	12.1%	13.8	1.9%	-2.8%	-19.4%	4.9%[0.0935 µM]
CN1C(=O)/C(=C/c2cccc(Cl)c2)Sc2ccc(C(=O)N3CCCC3)cc21	?	-1.9	-43.4%	?	?	3.1%
C=C[C@@H]1c2cc(C)ccc2N(S(=O)(=O)c2ccc(C)cc2)[C@H](c2ccc(OC(C)=O)cc2)C1(C#N)C#N	?	13.3	6.31µM*!	4.61µM*	5.8µM*	0.9%
COc1cc(C2c3c(-c4c(C)cc(C)cc4O)n[nH]c3C(=O)N2Cc2ccco2)cc(OC)c1OC (centres undefined)	-9.2%	nt	-14.1%	-29.6%	-26.6%	9.3%
CCN(CC)c1ccc(S(=O)(=O)Nc2cc(Cl)ccc2Cl)cc1NC(=S)NC(=O)C1CCCC1	?	-50.2*	2.3%	?	?	11.0%
SMILES	TGFb SMAD3 inh	IL-1B inflam inh	HepG2 viability	DT40 TDP1 CPT	TDP1 cell noCPT	TDP1 block
Cc1ccc(NC(=O)C2CCCN(S(=O)(=O)c3c(C)noc3/C=C/N(C)C)C2)cc1F (centres undefined)	-20.7%	-24.4	-22.8%	?	18.4µM*	11.0%
O=C(CCC1CCCCC1=O)c1ccccc1 (centres undefined)	-3.4%	-5.0	-8.4%	-3.0%	-0.8%	1.9%
N#Cc1c(N2CCN(c3ccc([N+](=O)[O-])cc3)CC2)[n+](=O)c2ccc(Cl)cc2n1[O-]	-11.9%	-1.8	-8.8%	0.461µM*	1.16µM*	nt
O=C(NCCCN1CCN(c2ccccc2)CC1)C1CCCN(c2ncnc3c2nc2n3CCCCC2)C1 (centres undefined)	-1.9%	10.4	11.0%	23.1µM*	?	6.1%
Cc1cccc(NC(=O)CSc2nc(=O)n(Cc3ccccn3)c3c2CCC3)c1C	-46.7%	nt	0.7%	4.4%	-14.6%	-5.2%
CC(=O)N1c2c(cc(Br)cc2S(=O)(=O)Nc2ccccc2C)CC1C (centres undefined)	-28.7%	nt	-2.0%	?	?	2.9%
Cc1[nH]c(=O)[nH]c(=O)c1C=CC(=O)NC(CO)CS(=O)Cc1ccccc1 (centres undefined)	15.3%	-2.9	3.1%	3.4%	-4.8%	nt
CCOc1ccc(-n2c(SCC(=O)Nc3ccccc3OC)nc3c(oc4ccccc43)c2=O)cc1	-32.7%	nt	-10.6%	?	?	5.9%
Cc1cc(/C=C2/C(=O)NN(c3ccccc3)C2=O)c(C)n1-c1ccc(O)cc1	-6.4%	-29.3	8.4%	?	18.4µM*	8.3%
Cc1ccc(CC(=O)CCc2ccccc2)cc1	?	0.8	-14.3%	-13.8%	-8.5%	79.4µM*
Brc1ccc(/C=C2\C=Cc3ccccc32)cc1	-7.1%	nt	-32.7%	?	?	nt
CCOC(=O)c1c(NC(=O)COc2ccccc2C#N)sc2c1CC(C)(C)NC2(C)C	?	1.7	-33.7%	5.17µM*	5.8µM*	2.8%
O=C(Cc1cccs1)NNC(=S)NCc1ccco1	-2.8%	32.7	-4.1%	-5.5%	-13.3%	-2.4%
COc1ccc2ccccc2c1/C=N/NC(=S)Nc1cc(S(=O)(=O)N2CCOCC2)ccc1N1CCOCC1	15.4%	-7.8	0.1%	-4.3%	-4.6%	5.5%
